# Test results from ChEMBL document CHEMBL1961873, “Compounds: GSK PKIS; Assays: Nanosyn kinase panel” (2012).
# Assays:
# [1] = biological target: T1, Aurora kinase A (Homo sapiens) (UniProt O14965); details: at 1 µM;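 further: values are mean percent inhibition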
# T1 sequence (whole entry): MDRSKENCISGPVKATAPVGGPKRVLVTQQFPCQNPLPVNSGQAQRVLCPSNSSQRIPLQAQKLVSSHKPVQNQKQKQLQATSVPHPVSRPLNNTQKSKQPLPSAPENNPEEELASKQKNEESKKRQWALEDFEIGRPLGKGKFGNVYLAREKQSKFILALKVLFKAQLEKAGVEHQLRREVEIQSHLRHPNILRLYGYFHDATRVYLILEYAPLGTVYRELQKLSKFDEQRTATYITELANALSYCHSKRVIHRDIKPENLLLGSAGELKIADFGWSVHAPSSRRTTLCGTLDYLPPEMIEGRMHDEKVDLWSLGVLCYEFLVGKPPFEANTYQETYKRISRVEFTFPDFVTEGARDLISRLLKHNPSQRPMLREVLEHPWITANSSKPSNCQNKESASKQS
# [2] = biological target: Aurora kinase B (Homo sapiens) (UniProt Q96GD4); details: at 0.1 µM
# [3] = biological target: Aurora kinase B (Homo sapiens) (UniProt Q96GD4); details: at 1 µM
# [4] = biological target: T2, Aurora kinase C (Homo sapiens) (UniProt Q9UQB9); details: at 0.1 µM
# T2 sequence (whole entry): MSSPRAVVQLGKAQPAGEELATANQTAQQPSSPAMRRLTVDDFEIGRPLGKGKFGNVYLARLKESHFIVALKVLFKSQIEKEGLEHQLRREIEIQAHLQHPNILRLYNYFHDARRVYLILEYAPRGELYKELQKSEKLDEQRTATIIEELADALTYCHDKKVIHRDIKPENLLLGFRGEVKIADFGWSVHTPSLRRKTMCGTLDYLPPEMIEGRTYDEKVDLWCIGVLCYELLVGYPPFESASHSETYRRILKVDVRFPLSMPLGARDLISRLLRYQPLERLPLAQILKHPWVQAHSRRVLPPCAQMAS
# [5] = biological target: T2, Aurora kinase C (Homo sapiens); details: at 1 µM
# [6] = biological target: Serine/threonine-protein kinase 10 (Homo sapiens) (UniProt O94804); details: at 0.1 µM
# [7] = biological target: Serine/threonine-protein kinase 10 (Homo sapiens) (UniProt O94804); details: at 1 µM
# [8] = biological target: T3, Mitogen-activated protein kinase kinase kinase kinase 2 (Homo sapiens) (UniProt Q12851); details: at 0.1 µM
# T3 sequence (whole entry): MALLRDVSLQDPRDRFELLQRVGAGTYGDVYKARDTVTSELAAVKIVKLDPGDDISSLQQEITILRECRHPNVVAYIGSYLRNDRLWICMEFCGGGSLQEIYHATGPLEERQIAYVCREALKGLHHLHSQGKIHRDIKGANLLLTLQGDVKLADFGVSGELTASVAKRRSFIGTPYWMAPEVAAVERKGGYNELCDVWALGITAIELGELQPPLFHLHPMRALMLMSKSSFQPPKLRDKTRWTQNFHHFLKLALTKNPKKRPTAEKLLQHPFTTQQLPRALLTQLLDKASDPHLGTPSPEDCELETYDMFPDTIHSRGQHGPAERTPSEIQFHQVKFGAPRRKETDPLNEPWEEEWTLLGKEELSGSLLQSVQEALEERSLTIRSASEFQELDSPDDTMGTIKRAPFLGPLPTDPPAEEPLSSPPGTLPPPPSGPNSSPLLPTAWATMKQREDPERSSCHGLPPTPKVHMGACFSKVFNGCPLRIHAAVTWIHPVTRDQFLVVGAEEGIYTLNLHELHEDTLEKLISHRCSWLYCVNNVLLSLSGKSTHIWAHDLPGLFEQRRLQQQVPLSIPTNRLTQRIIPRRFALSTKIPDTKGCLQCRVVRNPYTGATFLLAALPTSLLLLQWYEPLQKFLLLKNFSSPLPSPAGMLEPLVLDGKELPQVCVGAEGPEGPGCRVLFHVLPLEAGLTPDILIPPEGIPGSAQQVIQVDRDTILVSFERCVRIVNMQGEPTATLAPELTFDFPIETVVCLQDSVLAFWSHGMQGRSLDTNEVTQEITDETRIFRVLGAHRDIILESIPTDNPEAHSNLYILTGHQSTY
# [9] = biological target: T3, Mitogen-activated protein kinase kinase kinase kinase 2 (Homo sapiens); details: at 1 µM
# [10] = biological target: Mitogen-activated protein kinase kinase kinase kinase 4 (Homo sapiens) (UniProt O95819); details: at 0.1 µM
# Chain of Mitogen-activated protein kinase kinase kinase kinase 4 (Homo sapiens) (O95819 2-1239 limits assumed): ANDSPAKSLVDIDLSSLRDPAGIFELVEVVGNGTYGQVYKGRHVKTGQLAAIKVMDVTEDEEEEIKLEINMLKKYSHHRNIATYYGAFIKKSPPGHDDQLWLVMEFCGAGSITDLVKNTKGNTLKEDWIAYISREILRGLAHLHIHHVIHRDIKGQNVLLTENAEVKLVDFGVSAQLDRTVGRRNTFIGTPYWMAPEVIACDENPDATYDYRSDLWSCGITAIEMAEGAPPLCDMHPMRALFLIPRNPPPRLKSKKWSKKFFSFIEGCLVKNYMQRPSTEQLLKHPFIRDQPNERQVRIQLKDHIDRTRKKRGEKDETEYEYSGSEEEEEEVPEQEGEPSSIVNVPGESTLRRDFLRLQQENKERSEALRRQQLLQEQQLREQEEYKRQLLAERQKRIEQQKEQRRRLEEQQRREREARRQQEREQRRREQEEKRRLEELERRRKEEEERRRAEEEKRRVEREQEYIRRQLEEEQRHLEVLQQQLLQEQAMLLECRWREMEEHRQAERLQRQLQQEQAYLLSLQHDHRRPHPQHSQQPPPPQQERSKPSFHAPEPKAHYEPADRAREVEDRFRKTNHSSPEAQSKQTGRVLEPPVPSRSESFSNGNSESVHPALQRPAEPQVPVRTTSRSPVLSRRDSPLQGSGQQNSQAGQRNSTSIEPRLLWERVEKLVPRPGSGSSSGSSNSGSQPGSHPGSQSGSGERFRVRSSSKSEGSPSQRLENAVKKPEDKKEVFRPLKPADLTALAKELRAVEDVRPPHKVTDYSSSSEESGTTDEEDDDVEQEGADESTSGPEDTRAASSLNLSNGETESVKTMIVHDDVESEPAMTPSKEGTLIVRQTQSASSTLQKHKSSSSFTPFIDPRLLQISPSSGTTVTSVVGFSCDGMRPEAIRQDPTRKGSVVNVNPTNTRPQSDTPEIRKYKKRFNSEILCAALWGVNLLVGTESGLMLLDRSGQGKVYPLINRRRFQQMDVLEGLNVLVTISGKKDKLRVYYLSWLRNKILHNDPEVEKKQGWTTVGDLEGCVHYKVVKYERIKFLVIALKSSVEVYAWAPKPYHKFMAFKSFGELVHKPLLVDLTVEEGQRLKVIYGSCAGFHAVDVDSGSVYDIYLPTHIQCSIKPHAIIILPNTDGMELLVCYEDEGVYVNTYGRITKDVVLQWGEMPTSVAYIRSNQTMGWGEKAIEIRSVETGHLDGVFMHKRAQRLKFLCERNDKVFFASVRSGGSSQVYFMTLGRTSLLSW
# Chain of Serine/threonine-protein kinase 10 (Homo sapiens) (O94804 whole entry, looked up): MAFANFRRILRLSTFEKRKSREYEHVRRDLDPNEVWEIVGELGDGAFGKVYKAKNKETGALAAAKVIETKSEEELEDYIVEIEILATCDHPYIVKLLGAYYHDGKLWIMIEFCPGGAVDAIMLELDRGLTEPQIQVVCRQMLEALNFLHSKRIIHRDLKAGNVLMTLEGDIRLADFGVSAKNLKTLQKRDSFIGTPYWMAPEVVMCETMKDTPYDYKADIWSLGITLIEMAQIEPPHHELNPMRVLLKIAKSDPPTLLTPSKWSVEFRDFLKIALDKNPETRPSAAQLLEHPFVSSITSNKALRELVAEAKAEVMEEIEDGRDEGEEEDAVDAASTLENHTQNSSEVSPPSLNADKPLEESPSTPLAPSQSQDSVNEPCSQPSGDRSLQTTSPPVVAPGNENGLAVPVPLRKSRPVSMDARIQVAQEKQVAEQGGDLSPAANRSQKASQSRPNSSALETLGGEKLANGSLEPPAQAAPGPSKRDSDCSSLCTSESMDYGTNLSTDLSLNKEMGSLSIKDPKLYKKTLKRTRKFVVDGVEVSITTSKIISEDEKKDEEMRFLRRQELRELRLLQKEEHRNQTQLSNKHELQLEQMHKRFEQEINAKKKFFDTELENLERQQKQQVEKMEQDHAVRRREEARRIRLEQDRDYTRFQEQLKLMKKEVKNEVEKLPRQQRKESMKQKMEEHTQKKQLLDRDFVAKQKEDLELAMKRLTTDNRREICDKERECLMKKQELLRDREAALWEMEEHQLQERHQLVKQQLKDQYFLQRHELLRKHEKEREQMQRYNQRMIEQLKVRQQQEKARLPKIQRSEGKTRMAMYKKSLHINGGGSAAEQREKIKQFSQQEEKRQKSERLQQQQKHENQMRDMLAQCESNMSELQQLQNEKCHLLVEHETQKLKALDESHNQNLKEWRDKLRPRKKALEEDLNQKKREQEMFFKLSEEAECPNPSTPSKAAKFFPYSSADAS
# Chain of Aurora kinase B (Homo sapiens) (Q96GD4 whole entry): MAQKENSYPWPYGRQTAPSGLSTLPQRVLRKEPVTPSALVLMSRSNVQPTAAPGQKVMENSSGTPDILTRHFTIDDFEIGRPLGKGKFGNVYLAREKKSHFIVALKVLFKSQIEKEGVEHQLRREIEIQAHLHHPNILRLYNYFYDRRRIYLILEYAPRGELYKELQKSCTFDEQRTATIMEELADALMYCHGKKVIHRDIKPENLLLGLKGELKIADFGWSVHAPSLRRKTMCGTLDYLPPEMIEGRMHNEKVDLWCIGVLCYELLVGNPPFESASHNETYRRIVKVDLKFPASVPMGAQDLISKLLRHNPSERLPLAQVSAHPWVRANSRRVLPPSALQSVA
SMILES,inhibition [1] [%],inhibition [2] [%],inhibition [3] [%],inhibition [4] [%],inhibition [5] [%],inhibition [6] [%],inhibition [7] [%],inhibition [8] [%],inhibition [9] [%],inhibition [10] [%]
CS(=O)(=O)CCNCc1coc(-c2ccc3ncnc(Nc4ccc(OCc5ccccc5)cc4)c3c2)c1,4.78,1.47,9.78,1.46,8.58,8.03,6.21,0.9,3.83,3.41
O=S(=O)(CCNCc1ccc(-c2ccc3ncnc(Nc4ccc(OCc5cccc(F)c5)c(Cl)c4)c3c2)o1)c1ccccc1,6.24,5.41,11.8,2.93,10.2,9.92,17.5,2.04,5.59,4.02
CCn1c(-c2nonc2N)nc2c(C#CC(C)(C)O)nc(OC[C@H](N)c3ccccc3)cc21,2.98,3.29,5.24,1.89,2.08,7.07,28.8,3.33,16,4.79
O=C(Nc1n[nH]c2cc(-c3ccc(F)cc3)ccc12)C1CC1,12.8,2.7,6.25,0.6,6.95,3.84,8.91,1.48,5.08,20.1
COC(=O)Nc1nc2ccc(S(=O)(=O)c3ccc(NC(=O)Nc4cc(C(F)(F)F)ccc4F)cc3)cc2[nH]1,8.25,3.7,7.15,0.87,14.1,3.49,10.6,-0.09,1.67,2.49
CCn1c(-c2nonc2N)nc2ccccc21,7.95,0.55,5.64,-0.58,11.2,2.59,6.5,0.98,3.67,4.69
COc1cc2ncn(-c3cc(OCc4ccccc4C(F)(F)F)c(C(=O)N(C)C)s3)c2cc1OC,9.82,5.54,31.1,3.22,46.2,12.9,55.8,0.57,2.23,0.42
CN1CCC(n2cnc(-c3ccc(F)cc3)c2-c2ccnc(N)n2)CC1,7.96,1.08,7.37,1.63,1.25,3.39,5.28,0.79,5.37,2.95
